This is part of a sample that, as a whole, favours compounds with a hit. Of some 79,000 tested, about 15% had one in any assay. A number with no mark means an inactive call. Active and inactive are the calls of the source. Cut-off read from the data, not from the text of the source: active = growth inhibition above about 70%; inactive = the rest.
Legend:
[1] = NCI Yeast Anticancer Drug Screen. Data for the rad52 strain (AID 147);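 note: 0% = growth of vehicle-treated control cultures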; conditions: S. cerevisiae rad52 mutant growth inhibition, hits give high values
How it was run: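 Vehicle-treated cultures served as the reference for growth inhibition of compound-exposed yeast bearing a DNA repair mutation.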

[2] = NCI Yeast Anticancer Drug Screen. Data for the wt1 strain (AID 149);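 note: 0% = growth of vehicle-treated wt1 cultures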; conditions: S. cerevisiae wt1 strain (SPY 50644) growth inhibition, hits give high values
How it was run: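 Growth inhibition read against vehicle controls after compound exposure of the wt1 yeast strain.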

[3] = NCI Yeast Anticancer Drug Screen. Data for the rad50EPP+ strain (AID 151);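 note: 0% = growth of vehicle-treated control cultures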; conditions: S. cerevisiae rad50 mutant strain, hits give high values
How it was run: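 In this screen, rad50EPP+ yeast were exposed to compounds. Growth inhibition was scored against vehicle-treated controls.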

[4] = NCI Yeast Anticancer Drug Screen. Data for the mgt1 strain (AID 153); conditions: S. cerevisiae mgt1 mutant growth inhibition, hits give high values
How it was run: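 mgt1 strain exposed; growth vs vehicle control recorded as inhibition.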

[5] = NCI Yeast Anticancer Drug Screen. Data for the rad50 strain (AID 155);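 note: 0% = growth of vehicle-only cultures of the same strain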; conditions: S. cerevisiae rad50 strain growth inhibition, hits give high values
How it was run: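 Readout: growth inhibition relative to vehicle-treated cultures. Compound exposure was carried out in a genetically defined yeast strain deficient in DNA damage repair.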

[6] = NCI Yeast Anticancer Drug Screen. Data for the mec2-1 strain (AID 157); conditions: S. cerevisiae mec2-1 strain, hits give high values
How it was run: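 Vehicle-treated cultures served as reference for growth inhibition of compound-exposed mec2-1 yeast.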

[7] = NCI Yeast Anticancer Drug Screen. Data for the rad14 strain (AID 159);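 note: 0% = growth of vehicle-treated control cultures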; conditions: S. cerevisiae rad14 strain growth inhibition, hits give high values
How it was run: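 Growth inhibition vs vehicle controls; genetically altered yeast strain (DNA damage repair defect) treated with test compounds.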

[8] = NCI Yeast Anticancer Drug Screen. Data for the sgs1 mgt1 strain (AID 161);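 note: 0% = growth of cultures given vehicle only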; conditions: S. cerevisiae sgs1 mgt1 strain, hits give high values
How it was run: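 Read-out: growth inhibition vs vehicle controls. Cells: mutant yeast strain deficient in DNA damage repair.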

[9] = NCI Yeast Anticancer Drug Screen. Data for the CLN2oe strain (AID 163);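 note: 0% = growth of vehicle-only control cultures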; conditions: S. cerevisiae CLN2oe strain, hits give high values
How it was run: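 Inhibition relative to vehicle-treated yeast is reported. Cells: strain with genetic alteration in cell-cycle control, grown with compound.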

[10] = NCI Yeast Anticancer Drug Screen. Data for the cln2 rad14 strain (AID 165);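 note: 0% = growth equal to vehicle treated cultures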; conditions: S. cerevisiae cln2 rad14 strain, hits give high values
How it was run: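 Each compound was tested on cln2 rad14 yeast. Inhibition of growth was calculated against vehicle-exposed controls.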

[11] = NCI Yeast Anticancer Drug Screen. Data for the bub3 strain (AID 167); conditions: S. cerevisiae bub3 mutant strain, hits give high values
How it was run: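 Readout: yeast growth inhibition, expressed relative to vehicle-only wells. The test organism is a mutant strain from a panel with lesions in DNA repair or checkpoint genes.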

[12] = NCI Yeast Anticancer Drug Screen. Data for the wt2 strain (AID 169);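 note: 0% = growth of vehicle-treated yeast cultures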; conditions: S. cerevisiae wt2 strain growth inhibition, hits give high values
How it was run: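 Inhibition of yeast growth was determined after compound treatment, normalised to controls receiving only vehicle.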

[13] = NCI Yeast Anticancer Drug Screen. Data for the mlh1 strain (AID 171);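 note: 0% = growth of vehicle-treated control cultures of the same strain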; conditions: S. cerevisiae mlh1 strain growth inhibition, hits give high values
How it was run: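 Vehicle-normalised growth inhibition of a repair- or checkpoint-altered yeast strain following compound treatment.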

[14] = NCI Yeast Anticancer Drug Screen. Data for the sgs1 strain (AID 173);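 note: 0% = growth of vehicle-only control cultures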; conditions: S. cerevisiae sgs1 mutant, hits give high values
How it was run: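 Screen format: yeast with repair or checkpoint alterations, compound exposure, growth read relative to vehicle.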

[15] = NCI Yeast Anticancer Drug Screen. Data for the mlh1 rad18 strain (AID 175); conditions: S. cerevisiae mlh1 rad18 strain growth inhibition, hits give high values
How it was run: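 Vehicle-treated cultures served as the reference for growth inhibition in a yeast strain carrying DNA damage repair alterations exposed to each compound.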

[16] = NCI Yeast Anticancer Drug Screen. Data for the rad18 strain (AID 177); conditions: S. cerevisiae rad18 mutant growth inhibition, hits give high values
How it was run: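 Test articles were incubated with altered yeast defective in DNA damage repair. Results are given as inhibition of growth versus vehicle.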

[17] = at 5.0 µM (retest, dose inferred, filed as 0.5)
[18] = at 50.0 µM (retest, dose inferred, filed as 5.0)

## c1ccc2c(c1)N=C1CCCC3CCCC123 (stereo not drawn)
[1]; at 1.2 µM
  growth inhibition: 3%
[1]; at 3.7 µM
  growth inhibition: 4%
[1]; at 11.0 µM
  growth inhibition: 11%
[1]; at 33.0 µM
  growth inhibition: 56%
[1]; at 100.0 µM
  growth inhibition: 98% (active)
[2]; at 1.2 µM
  growth inhibition: -2%
[2]; at 3.7 µM
  growth inhibition: 2%
[2]; at 11.0 µM
  growth inhibition: 7%
[2]; at 33.0 µM
  growth inhibition: -1%
[2]; at 100.0 µM
  growth inhibition: 97% (active)
[3]; at 1.2 µM
  growth inhibition: -9%
[3]; at 3.7 µM
  growth inhibition: -14%
[3]; at 11.0 µM
  growth inhibition: -11%
[3]; at 33.0 µM
  growth inhibition: 5%
[3]; at 100.0 µM
  growth inhibition: 68%
[4]; at 1.2 µM
  growth inhibition: 1%
[4]; at 3.7 µM
  growth inhibition: 1%
[4]; at 11.0 µM
  growth inhibition: 6%
[4]; at 33.0 µM
  growth inhibition: 21%
[4]; at 100.0 µM
  growth inhibition: 98% (active)
[5]; at 1.2 µM
  growth inhibition: -2%
[5]; at 3.7 µM
  growth inhibition: 2%
[5]; [17]
  growth inhibition: -161%
[5]; at 11.0 µM
  growth inhibition: 11%
[5]; at 33.0 µM
  growth inhibition: 32%
[5]; [18]
  growth inhibition: 63%
[5]; at 50.0 µM
  growth inhibition: 91% (active)
[5]; at 100.0 µM
  growth inhibition: 98% (active)
[6]; at 1.2 µM
  growth inhibition: -2%
[6]; at 3.7 µM
  growth inhibition: 1%
[6]; [17]
  growth inhibition: -46%
[6]; at 11.0 µM
  growth inhibition: -15%
[6]; at 33.0 µM
  growth inhibition: 25%
[6]; [18]
  growth inhibition: 65%
[6]; at 50.0 µM
  growth inhibition: 89.6% (active)
[6]; at 100.0 µM
  growth inhibition: 99% (active)
[7]; at 1.2 µM
  growth inhibition: -3%
[7]; at 3.7 µM
  growth inhibition: -7%
[7]; at 11.0 µM
  growth inhibition: 3%
[7]; at 33.0 µM
  growth inhibition: 3%
[7]; at 100.0 µM
  growth inhibition: 97% (active)
[8]; [17]
  growth inhibition: -57%
[8]; [18]
  growth inhibition: 60%
[8]; at 50.0 µM
  growth inhibition: 83.7% (active)
[9]; at 1.2 µM
  growth inhibition: -3%
[9]; at 3.7 µM
  growth inhibition: -1%
[9]; at 11.0 µM
  growth inhibition: 4%
[9]; at 33.0 µM
  growth inhibition: 15%
[9]; at 100.0 µM
  growth inhibition: 98% (active)
[10]; [17]
  growth inhibition: -67%
[10]; [18]
  growth inhibition: -26%
[10]; at 50.0 µM
  growth inhibition: 23.6%
[11]; at 1.2 µM
  growth inhibition: -2%
[11]; at 3.7 µM
  growth inhibition: 10%
[11]; [17]
  growth inhibition: -50%
[11]; at 11.0 µM
  growth inhibition: 22%
[11]; at 33.0 µM
  growth inhibition: 61%
[11]; [18]
  growth inhibition: 61%
[11]; at 50.0 µM
  growth inhibition: 91.4% (active)
[11]; at 100.0 µM
  growth inhibition: 98% (active)
[12]; at 1.2 µM
  growth inhibition: 1%
[12]; at 3.7 µM
  growth inhibition: 2%
[12]; at 11.0 µM
  growth inhibition: 3%
[12]; at 33.0 µM
  growth inhibition: -1%
[12]; at 100.0 µM
  growth inhibition: 98% (active)
[13]; at 1.2 µM
  growth inhibition: 6%
[13]; at 3.7 µM
  growth inhibition: 3%
[13]; at 11.0 µM
  growth inhibition: 3%
[13]; at 33.0 µM
  growth inhibition: 3%
[13]; at 100.0 µM
  growth inhibition: 97% (active)
[14]; at 1.2 µM
  growth inhibition: -1%
[14]; at 3.7 µM
  growth inhibition: 9%
[14]; at 11.0 µM
  growth inhibition: 12%
[14]; at 33.0 µM
  growth inhibition: 16%
[14]; at 100.0 µM
  growth inhibition: 99% (active)
[15]; [17]
  growth inhibition: -133%
[15]; [18]
  growth inhibition: 12%
[15]; at 50.0 µM
  growth inhibition: 90.8% (active)
[16]; at 1.2 µM
  growth inhibition: -2%
[16]; at 3.7 µM
  growth inhibition: -3%
[16]; at 11.0 µM
  growth inhibition: 0%
[16]; at 33.0 µM
  growth inhibition: -6%
[16]; at 100.0 µM
  growth inhibition: 98% (active)

## COC1/C=C\C=C(/C)C(=O)NC2=CC(=O)C(=O)C(=C2O)CC(C)CC(OC)C(O)C(C)/C=C(\C)C1OC(N)=O (stereo not drawn)
[1]; at 1.2 µM
  growth inhibition: 24%
[1]; at 3.7 µM
  growth inhibition: 32%
[1]; at 11.0 µM
  growth inhibition: 94% (active)
[1]; at 33.0 µM
  growth inhibition: 98% (active)
[1]; at 100.0 µM
  growth inhibition: 97% (active)
[2]; at 1.2 µM
  growth inhibition: 10%
[2]; at 3.7 µM
  growth inhibition: -17%
[2]; at 11.0 µM
  growth inhibition: 86% (active)
[2]; at 33.0 µM
  growth inhibition: 95% (active)
[2]; at 100.0 µM
  growth inhibition: 94% (active)
[3]; at 1.2 µM
  growth inhibition: 15%
[3]; at 3.7 µM
  growth inhibition: 2%
[3]; at 11.0 µM
  growth inhibition: 3%
[3]; at 33.0 µM
  growth inhibition: 7%
[3]; at 100.0 µM
  growth inhibition: 46%
[4]; at 1.2 µM
  growth inhibition: -10%
[4]; at 3.7 µM
  growth inhibition: 28%
[4]; at 11.0 µM
  growth inhibition: 90% (active)
[4]; at 33.0 µM
  growth inhibition: 96% (active)
[4]; at 100.0 µM
  growth inhibition: 95% (active)
[5]; at 1.2 µM
  growth inhibition: 17%
[5]; at 3.7 µM
  growth inhibition: 40%
[5]; [17]
  growth inhibition: -17%
[5]; at 11.0 µM
  growth inhibition: 94% (active)
[5]; at 33.0 µM
  growth inhibition: 96% (active)
[5]; [18]
  growth inhibition: 94% (active)
[5]; at 50.0 µM
  growth inhibition: 87.5% (active)
[5]; at 100.0 µM
  growth inhibition: 95% (active)
[6]; at 1.2 µM
  growth inhibition: -12%
[6]; at 3.7 µM
  growth inhibition: 50%
[6]; [17]
  growth inhibition: 56%
[6]; at 11.0 µM
  growth inhibition: 94% (active)
[6]; at 33.0 µM
  growth inhibition: 96% (active)
[6]; [18]
  growth inhibition: 97% (active)
[6]; at 50.0 µM
  growth inhibition: 89.8% (active)
[6]; at 100.0 µM
  growth inhibition: 95% (active)
[7]; at 1.2 µM
  growth inhibition: -13%
[7]; at 3.7 µM
  growth inhibition: -10%
[7]; at 11.0 µM
  growth inhibition: 91% (active)
[7]; at 33.0 µM
  growth inhibition: 95% (active)
[7]; at 100.0 µM
  growth inhibition: 95% (active)
[8]; [17]
  growth inhibition: 13%
[8]; [18]
  growth inhibition: 95% (active)
[8]; at 50.0 µM
  growth inhibition: 89.8% (active)
[9]; at 1.2 µM
  growth inhibition: -32%
[9]; at 3.7 µM
  growth inhibition: 34%
[9]; at 11.0 µM
  growth inhibition: 94% (active)
[9]; at 33.0 µM
  growth inhibition: 95% (active)
[9]; at 100.0 µM
  growth inhibition: 94% (active)
[10]; [17]
  growth inhibition: 45%
[10]; [18]
  growth inhibition: 96% (active)
[10]; at 50.0 µM
  growth inhibition: 77.8% (active)
[11]; at 1.2 µM
  growth inhibition: -6%
[11]; at 3.7 µM
  growth inhibition: 51%
[11]; [17]
  growth inhibition: 67%
[11]; at 11.0 µM
  growth inhibition: 93% (active)
[11]; at 33.0 µM
  growth inhibition: 96% (active)
[11]; [18]
  growth inhibition: 97% (active)
[11]; at 50.0 µM
  growth inhibition: 86.2% (active)
[11]; at 100.0 µM
  growth inhibition: 95% (active)

From PubChem BioAssay (NCI)
